The source of these data is PubChem BioAssay (NCATS).

Test in all cases: qHTS profiling for inhibitors of Plasmodium falciparum proliferation (AID 504749); also: nearly all actives have a fitted effect of over 60% in size
What all share (conditions): P. falciparum in erythrocytes, SYBR Green DNA, 72 h; series mostly up to 28.7 µM
In general terms: qHTS replaces the single test concentration by a dilution series.

The subject of one experiment is CP262. Put shortly:
(§1)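 Quantitative HTS: compounds pinned into medium, infected erythrocytes added (0.3% parasitemia, 2.5% hematocrit), 72 h culture at 37 C under 5% CO2. Saponin/Triton lysis with SYBR Green I, overnight RT, then fluorescence read.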

In a further experiment the test system is CP265. Put shortly:
as §1

The test system of the next experiment is CP266. Put shortly:
as §1

Another experiment has as its system CP268. The gist of the method: as §1
A further experiment relates to CP269. The gist of the method: as §1
The subject of the next experiment is CP286. Put shortly: as §1
A further experiment concerns CP291. The gist of the method: as §1
For the next experiment, the system named is CP297. The gist of the method: as §1
The test system of a further experiment is CP305. Put shortly:
as §1

For the next experiment, the system named is CP315. The gist of the method:
as §1

The next experiment concerns CP325. The gist of the method:
as §1

Another experiment concerns CP329. The gist of the method:
as §1

For a further experiment, the system named is CP335. The gist of the method: as §1
Another experiment concerns DFO2036. The gist of the method: as §1
In the next experiment the test system is DIV14. Put shortly:
as §1

The next experiment deals with DIV17. Put shortly: as §1
The next experiment relates to DIV30. Put shortly:
as §1

Another experiment concerns Dd2. The gist of the method:
as §1

A further experiment deals with ECU. Put shortly: as §1
The next experiment deals with FAB9. Put shortly:
as §1

SMILES strings stand for the structures. Inconclusive results are not listed. A number with no mark means an inactive call. Calls of active or inactive are those of the source. Calls follow the shape of the dose curve; as a rule, active = well fitted inhibition curve with a large enough effect; inconclusive = small, poorly fitted or top-dose-only effect; inactive = flat fitted curve, though single readings scatter.
Potency is read from the fitted curve at half-maximal effect.

With `C[C@]12CC[C@@H]3c4ccc(OC(=O)N(CCCl)CCCl)cc4CC[C@H]3[C@@H]1CC[C@@H]2O`, the Potency result in the experiment on CP262, with CP265, with CP268, in the experiment with CP269, in the experiment with CP286 and in the experiment on CP291 was “inactive” each time. For the same compound, the Potency result in the experiment with CP297, with CP305, in the experiment with CP315, in the experiment on CP325, in the experiment on CP329 and in the experiment on CP335 was “inactive” in each case. Moreover, the Potency entry with DFO2036, in the experiment on DIV14, in the experiment on DIV17, in the experiment on DIV30, in the experiment with Dd2 and with ECU was “inactive” throughout. For the same compound, the Potency entry in the experiment on FAB9 is “inactive”. Besides, the outcome in the experiment on CP266 was inactive.
`C[C@]12CCC(=O)C=C1CC[C@@H]1[C@@H]2CC[C@]2(C)C(=O)CC[C@@H]12`: the Potency result in the experiment with CP262, in the experiment on CP265, in the experiment on CP268, in the experiment on CP269, in the experiment on CP286 and in the experiment with CP291 was “inactive” in each case. Besides, the Potency result with CP297, in the experiment on CP305, in the experiment on CP315, in the experiment with CP325, in the experiment on CP329 and in the experiment with CP335 was “inactive” each time. Besides, the Potency entry with DFO2036, with DIV14, in the experiment with DIV30, in the experiment on Dd2 and with FAB9 was “inactive” throughout. The call in the experiment on CP266 was inactive.
Take `CN1C(=O)CCS(=O)(=O)C1c1ccc(Cl)cc1` (stereo unspecified): the Potency entry in the experiment with CP262, in the experiment on CP265, in the experiment on CP268, in the experiment on CP269, in the experiment with CP286 and in the experiment with CP291 was “inactive” throughout. The Potency result with CP297, in the experiment on CP305, in the experiment on CP315, in the experiment with CP325, with CP329 and in the experiment on CP335 was “inactive” in each case. Also, the Potency result with DFO2036, in the experiment with DIV14, in the experiment on DIV17, in the experiment on DIV30, in the experiment with Dd2 and in the experiment on ECU was “inactive” throughout. For the same compound, the Potency result with FAB9 is “inactive”. Besides, the result in the experiment on CP266 was inactive.
Regarding `c1ccc2c(c1)sc1ccccc12`, the Potency result with CP262, in the experiment on CP265, in the experiment with CP268, with CP269, in the experiment on CP286 and in the experiment with CP291 was “inactive” each time. For the same compound, the Potency entry with CP297, with CP305, in the experiment on CP315, in the experiment with CP325, with CP329 and with CP335 was “inactive” in each case. Besides, the Potency entry in the experiment on DFO2036, in the experiment with DIV14, in the experiment on DIV17, in the experiment with DIV30, in the experiment with Dd2 and in the experiment with ECU was “inactive” in each case. In the experiment on FAB9, the Potency entry was “inactive”. Moreover, the outcome in the experiment with CP266 was inactive.
With `CCOC(=O)CC(SP(=S)(OC)OC)C(=O)OCC` (stereo unspecified), the Potency entry in the experiment with CP262, in the experiment on CP265, in the experiment on CP268, with CP269, in the experiment on CP286 and with CP291 was “inactive” each time. For the same compound, the Potency entry in the experiment on CP297, in the experiment with CP305, with CP315, in the experiment on CP325, in the experiment on CP329 and in the experiment on CP335 was “inactive” in each case. The Potency entry in the experiment on DFO2036, in the experiment with DIV14, in the experiment with DIV17, in the experiment on DIV30, in the experiment with Dd2 and in the experiment on ECU was “inactive” throughout. The Potency entry in the experiment on FAB9 is “inactive”.
Consider `CN1C[C@H](C(=O)N[C@]2(C)O[C@@]3(O)[C@@H]4CCCN4C(=O)[C@H](Cc4ccccc4)N3C2=O)C=C2c3cccc4[nH]cc(c34)C[C@H]21`, for which the Potency was 9.53 µM (active) in the experiment with CP262; 0.631 µM (active) in the experiment with CP265; 6.75 µM (active) with CP268; 4.26 µM (active) in the experiment on CP269; 0.891 µM (active) in the experiment with CP286; 9.53 µM (active) in the experiment on CP291. The Potency with CP297 is 3.38 µM (active); in the experiment with CP305 it was 6.75 µM (active); in the experiment on CP315, 12 µM (active); in the experiment on CP325, 6.75 µM (active); in the experiment on CP329, 15.1 µM (active); in the experiment with CP335, 0.675 µM (active). For the same compound, the Potency with DFO2036 is 1.26 µM (active); in the experiment with DIV14 it was 0.536 µM (active); with DIV17, 0.338 µM (active); in the experiment with DIV30, 1.69 µM (active); in the experiment on Dd2 it was 0.141 µM (active); in the experiment with ECU it was 0.316 µM (active). Besides, the Potency with FAB9 was 6.31 µM (active).
With `C=CCN1C[C@H](C)N([C@H](c2ccc(C(=O)N(CC)CC)cc2)c2cccc(OC)c2)C[C@H]1C`, the compound was classed as inactive in the experiment on CP266. Moreover, the Potency entry in the experiment with CP268, in the experiment on CP269, with CP291, with CP305, in the experiment with CP315 and in the experiment with CP325 was “inactive” in each case. In addition, the Potency result in the experiment with CP329 and with DIV30 was “inactive” in each case. Moreover, the Potency in the experiment with Dd2 was 11.2 µM (active).
For `CCC1(CC)C(=O)C=CNC1=O`, the Potency result with CP262, in the experiment on CP265, with CP268, with CP269, with CP286 and in the experiment on CP291 was “inactive” each time. For the same compound, the Potency entry in the experiment with CP297, with CP305, with CP315, with CP325, with CP329 and in the experiment with CP335 was “inactive” in each case. Moreover, the Potency result with DFO2036, in the experiment with DIV14, in the experiment with DIV17, with DIV30, with Dd2 and in the experiment on ECU was “inactive” each time. The Potency result in the experiment with FAB9 was “inactive”.
Turning to `COP(=S)(OC)SCN1C(=O)c2ccccc2C1=O`, the Potency result in the experiment with CP262, with CP265, in the experiment on CP268, in the experiment with CP269, in the experiment with CP286 and in the experiment on CP291 was “inactive” throughout. For the same compound, the Potency result in the experiment on CP297, with CP305, with CP315, in the experiment on CP325, with CP329 and in the experiment with CP335 was “inactive” in each case. The Potency entry in the experiment with DFO2036, with DIV14, in the experiment on DIV17, in the experiment with DIV30, with Dd2 and in the experiment with ECU was “inactive” each time. For the same compound, the Potency result in the experiment with FAB9 was “inactive”.
For `COc1ccc2c(c1)C13CCCC[C@@H]1C(C2)N(C)CC3` (stereo partly specified), the Potency result in the experiment with CP262, with CP286, in the experiment with CP297, with CP305, in the experiment on CP315 and in the experiment on CP325 was “inactive” in each case. Further, the Potency entry in the experiment with CP329, with DFO2036 and in the experiment with FAB9 was “inactive” in each case. In addition, in the experiment with CP266, the compound was called inactive. Besides, the Potency was 2.69 µM (active) in the experiment on DIV14, 3.01 µM (active) in the experiment with DIV17 and 5.62 µM (active) in the experiment with Dd2.
For the compound `CCCCCCCCCC(=O)O[C@H]1CC[C@H]2[C@@H]3CCC4=CC(=O)CC[C@@H]4[C@H]3CC[C@]12C`, the Potency result with CP262, with CP265, in the experiment on CP268, in the experiment on CP269, with CP291 and with CP297 was “inactive” each time. Also, the Potency result in the experiment with CP305, in the experiment on CP315, in the experiment with CP325, in the experiment with CP329, in the experiment on CP335 and in the experiment on DFO2036 was “inactive” each time. In addition, the Potency entry in the experiment on DIV14, in the experiment on DIV17, in the experiment with DIV30, in the experiment on ECU and in the experiment with FAB9 was “inactive” each time. In the experiment on CP266, the compound was classed as inactive.
On to `C=C(C)[C@H]1CN[C@H](C(=O)O)[C@H]1CC(=O)O`, for which the Potency entry in the experiment on CP262, in the experiment on CP265, in the experiment on CP269, in the experiment with CP286, in the experiment with CP291 and in the experiment on CP305 was “inactive” each time. Besides, the Potency entry in the experiment on CP315, in the experiment with CP325, with CP329, in the experiment on DFO2036, with DIV14 and in the experiment on DIV17 was “inactive” throughout. The Potency result in the experiment with DIV30, in the experiment with Dd2, in the experiment with ECU and in the experiment on FAB9 was “inactive” each time.
On to `O=C(Nc1ccc(Br)cc1)c1cc(Br)cc(Br)c1O`, for which the Potency entry in the experiment on CP265, in the experiment with CP268, in the experiment with CP269, with CP286, in the experiment on CP291 and with CP297 was “inactive” in each case. In addition, the Potency result in the experiment with CP305, in the experiment on CP315, in the experiment on CP325, in the experiment with CP329, in the experiment with CP335 and in the experiment on DFO2036 was “inactive” throughout. The Potency entry with DIV14, in the experiment on DIV17, in the experiment on DIV30, with Dd2, with ECU and in the experiment on FAB9 was “inactive” in each case. In addition, the result in the experiment on CP266 was inactive.
With `CN1C(=O)C(O)N=C(c2ccccc2)c2cc(Cl)ccc21` (stereo unspecified), the Potency entry in the experiment on CP262, in the experiment on CP265, in the experiment on CP268, with CP269, in the experiment with CP286 and in the experiment on CP291 was “inactive” in each case. Besides, the Potency result with CP297, with CP305, in the experiment on CP315, in the experiment with CP325, with CP329 and in the experiment on CP335 was “inactive” each time. In addition, the Potency result in the experiment with DFO2036, in the experiment with DIV14, with DIV17, in the experiment with DIV30, in the experiment with Dd2 and in the experiment with ECU was “inactive” throughout. For the same compound, the Potency entry in the experiment on FAB9 was “inactive”.
With `CCOP(=S)(OCC)Oc1ccc2c(C)c(Cl)c(=O)oc2c1`, the Potency entry in the experiment with CP262, with CP315, with DIV14, with DIV17, with Dd2 and with ECU was “inactive” throughout. The Potency result with FAB9 was “inactive”. In the experiment on CP286, the Potency was 10 µM (active).
With `Nc1ccccc1C(=O)O`, the Potency entry with CP262, with CP265, in the experiment on CP268, with CP269, with CP286 and in the experiment with CP291 was “inactive” throughout. Further, the Potency entry in the experiment on CP297, with CP305, in the experiment with CP315, in the experiment on CP325, in the experiment on CP329 and in the experiment with CP335 was “inactive” each time. Moreover, the Potency entry in the experiment on DFO2036, in the experiment on DIV14, in the experiment on DIV17, in the experiment on DIV30, with Dd2 and in the experiment with ECU was “inactive” throughout. Besides, the Potency result with FAB9 is “inactive”.
